An excerpt weighted towards active compounds, which were near 0.87% of everything screened.
EPAC1 agonist: qHTS for Agonist of cAMP-regulated guanine nucleotide exchange factor 3 (EPAC1): primary screen. Rap guanine nucleotide exchange factor 3 (Homo sapiens), O95398. AID 720707, 2013. EPAC1 agonist qHTS, biochemical assay; response scale: 100% = response to 6.5 mM cAMP. hit rate 0.073% among 360,000. Potency, µM (titrated, usually from 154 µM), without a hit: top-dose activation, usual class: activators; further: potency means the concentration at half of the fitted maximal effect; nearly all actives have a fitted effect of over 60% in size
Target sequence (O95398 whole entry, looked up): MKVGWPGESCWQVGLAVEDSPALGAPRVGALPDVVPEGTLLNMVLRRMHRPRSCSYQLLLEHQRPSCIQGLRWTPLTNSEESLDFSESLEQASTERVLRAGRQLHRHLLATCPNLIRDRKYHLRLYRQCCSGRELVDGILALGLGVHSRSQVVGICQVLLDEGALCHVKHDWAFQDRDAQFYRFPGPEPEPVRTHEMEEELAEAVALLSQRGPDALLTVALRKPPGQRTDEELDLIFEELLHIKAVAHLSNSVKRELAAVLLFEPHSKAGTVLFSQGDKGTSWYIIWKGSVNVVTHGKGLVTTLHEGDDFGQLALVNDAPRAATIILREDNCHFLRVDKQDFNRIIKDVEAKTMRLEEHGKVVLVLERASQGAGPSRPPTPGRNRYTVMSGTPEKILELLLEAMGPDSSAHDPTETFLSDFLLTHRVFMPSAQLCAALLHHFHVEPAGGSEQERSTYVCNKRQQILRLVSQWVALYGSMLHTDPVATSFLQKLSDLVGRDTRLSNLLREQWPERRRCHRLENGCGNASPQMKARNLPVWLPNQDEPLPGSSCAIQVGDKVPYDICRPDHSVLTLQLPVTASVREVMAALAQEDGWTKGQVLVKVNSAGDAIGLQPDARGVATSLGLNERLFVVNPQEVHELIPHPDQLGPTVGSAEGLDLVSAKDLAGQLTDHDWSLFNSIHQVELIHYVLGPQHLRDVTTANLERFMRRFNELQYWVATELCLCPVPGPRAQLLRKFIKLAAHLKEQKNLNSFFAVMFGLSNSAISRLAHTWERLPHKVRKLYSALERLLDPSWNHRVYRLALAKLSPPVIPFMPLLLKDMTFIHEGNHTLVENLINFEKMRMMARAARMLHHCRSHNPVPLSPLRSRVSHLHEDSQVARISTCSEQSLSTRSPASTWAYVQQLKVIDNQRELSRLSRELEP
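Compounds were pinned as a concentration titration into mixtures of EPAC1 (100 nM), BODIPY-GDP-loaded Rap1B (250 nM) and GDP (50 uM). After 5 min at room temperature, fluorescence was followed for 30 min; activity was scaled to 6.5 mM cAMP.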
EPAC2 antag: qHTS for Antagonist of cAMP-regulated guanine nucleotide exchange factor 2 (EPAC2): primary screen. Rap guanine nucleotide exchange factor 4 (Homo sapiens), Q8WZA2. EPAC2 GEF exchange of Rap1B-BODIPY-GDP, fluorescence. Potency, µM (top dose mostly 114 µM), for the others: at the top dose activity, negative = inhibition, most hits filed as inhibitors. hit rate 0.18% among 360,000. AID 720708, 2013; further: potency means the concentration at half of the fitted maximal effect; on the % scale 0 is the no-effect control and ±100 the full control effect; nearly all actives have a fitted effect of over 45% in size
FBPA coupling cs: qHTS Assay for Inhibitors of Fructose-1,6-bisphosphate Aldolase from Giardia Lamblia: Coupling assay counterscreen; coupling enzyme system counterscreen, AmpLite Red fluorescence; activity change, negative = inhibition, % at 58.2 µM, hits read low; hit rate 0.67% among 290,000; in the data active means activity change below about -30%; further: on the % scale 0 is the no-effect control and ±100 the full control effect
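Counterscreen of the coupled detection system alone, without aldolase: glyceraldehyde-3-phosphate coupling enzymes plus AmpLite Red readout. Compounds at 57.5 uM final, 10 min RT preincubation, 20 min RT reaction, fluorescence 525/598 nm.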
EPAC2 ag: qHTS for Agonist of cAMP-regulated guanine nucleotide exchange factor 4 (EPAC2): primary screen; Potency, µM (doses to about 154 µM), inactives show top-dose activation, most hits filed as activators; hit rate 0.079% among 360,000; EPAC2 activation, biochemical qHTS; response scale: 100% = 6.5 mM cAMP response; further: potency means the concentration at half of the fitted maximal effect; nearly all actives have a fitted effect of over 50% in size
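Nucleotide exchange monitored as fluorescence drop when BODIPY-GDP leaves Rap1B. Reaction: 100 nM EPAC2, 250 nM RAP1B-BODIPY-GDP, 50 uM GDP, room temperature, kinetic read over 30 min. Activity expressed relative to 6.5 mM cAMP.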
EPAC1 antag: qHTS for Antagonist of cAMP-regulated guanine nucleotide exchange factor 3 (EPAC1): primary screen. AID 720709, 2013. hit rate 0.14% among 360,000. Rap guanine nucleotide exchange factor 3 (Homo sapiens), O95398. Potency, µM (doses to about 115 µM), without a hit: top-dose activity change, negative = inhibition, usual class: inhibitors. EPAC1 GEF assay, Rap1b-BODIPY-GDP exchange fluorescence;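 further: potency means the concentration at half of the fitted maximal effect; plate controls were vehicle for no effect and positive control for full effect; nearly all actives have a fitted effect of over 50% in size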
USP1 inh: Inhibitors of USP1/UAF1: Primary Screen | Ubiquitin carboxyl-terminal hydrolase 1 (Homo sapiens), O94782 | recombinant USP1/UAF1, Ub-Rhodamine cleavage fluorescence | Potency, µM (top dose mostly 57.1 µM), without a hit: at the highest dose activity change, negative = inhibition, hits mostly inhibitors | hit rate 0.23% among 390,000 | AID 743255, 2014; further: potency means the concentration at half of the fitted maximal effect; on the % scale 0 is the no-effect control and ±100 the full control effect; nearly all actives have a fitted effect of over 60% in size
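Step one: compound is pinned into 1nM USP1/UAF1 in HEPES pH 7.8 buffer with TCEP. Step two: 15 min room-temperature incubation. Step three: Ub-Rho (150nM final) starts cleavage, tracked by fluorescence over six one-minute reads.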
An asterisk follows results filed as active; ? = inconclusive; . = no result given. Unless noted, the call rests on the fitted dose curve; in most records, active means well fitted curve in the direction sought with a large enough effect; inconclusive means small, poorly fitted or top-dose-only effect, or another doubt; inactive means no such curve, though single readings can be large; an effect the other way counts as inactive or inconclusive.

SMILES | EPAC1 agonist | EPAC2 antag | FBPA coupling cs | EPAC2 ag | EPAC1 antag | USP1 inh
CCOC(=O)C1CCCN(c2ccc([N+](=O)[O-])c3nonc23)C1 (stereo not given) | 89µM* | 118% | -4 | 100µM* | 79% | 25µM*
CN1Cc2c(c(C#N)c(N)n(C)c2=S)CC1(C)C | ? | 25% | -28 | ? | 41% | 28µM*
CC1CCCN(c2ccc(C(=O)N3CCC4(CC3)OCCO4)cc2[N+](=O)[O-])C1 (stereo not given) | -7% | 5% | -1 | 2% | 10% | -18%
O=C1CC[C@@]2(O)[C@H]3Cc4ccc(O)c5c4[C@@]2(CCN3CC2CC2)[C@@H]1O5 | . | . | 3 | . | . | .
CCn1nc(/C=C/c2ccccc2)nc2c(=O)n(C)c(=O)nc1-2 | 0% | ? | 1 | 29% | ? | 1.1µM*
COc1ccc(CN2C(=O)CC(=O)NC2=S)cc1 | 6% | -2% | 30 | 5% | -6% | -21%
COc1ccc(N2C(=O)NC(=O)/C(=C/c3ccc([N+](=O)[O-])s3)C2=O)cc1 | -2% | 0% | -4 | 4% | ? | 22µM*
CC[C@H](C)/C=C(C)/C=C/C1=CC2=C(Cl)C(=O)[C@](C)(OC(C)=O)C(=O)C2=CO1 | 12% | 8.9µM* | . | 10% | ? | 25µM*
CC(C)[C@H]1C(=O)N2CCC[C@H]2[C@]2(O)O[C@](NC(=O)[C@@H]3C=C4c5cccc6[nH]cc(c56)C[C@H]4N(C)C3)(C(C)C)C(=O)N12 | -14% | 8% | -46* | 11% | ? | 22µM*
CC(C)[C@@]1(NC(=O)[C@@H]2C[C@@H]3c4cccc5[nH]cc(c45)C[C@H]3N(C)C2)O[C@@]2(O)[C@@H]3CCCN3C(=O)[C@H](Cc3ccccc3)N2C1=O | -23% | 5% | -28 | 1% | -2% | -25%
Nc1c(C(=O)NCc2ccco2)c2nc3ccccc3nc2n1Cc1ccc(F)cc1 | 0% | -13% | -40* | -1% | ? | -7%
CC1([N+](=O)[O-])COP(=O)(Nc2cccc(Cl)c2)OC1 (stereo not given) | 1% | 0% | . | -9% | 6% | -20%
c1ccc2c3c(ccc2c1)OCC1CONC31 (stereo not given) | -3% | 2% | 0 | -1% | 0% | -15%
COc1ccc(N2C(=O)NC(=O)/C(=C\c3ccc([N+](=O)[O-])s3)C2=O)cc1 | -5% | -4% | -12 | -18% | ? | 16µM*
FCCN(CCF)c1cccc(Cl)c1 | 0% | -7% | 2 | 2% | 15% | -24%
CN1CCc2cc3c(c4c2[C@H]1Cc1ccccc1-4)OCO3 | . | . | -33* | . | . | .
CCOC(=O)c1c(NC(=O)c2c(N)n(CCCOC)c3nc4ccccc4nc23)sc2c1CCCC2 | 6% | -7% | . | 8% | 8% | ?
CCOP(=O)(OCC)/C(C#N)=C/c1ccoc1 | 6% | 5% | -2 | 5% | -6% | -13%
CC[n+]1c(-c2ccccc2)c2cc(N)ccc2c2ccc(N)cc21 | 0% | -7% | -44* | -6% | -10% | ?
c1cc2c(cc1NC1=NCCO1)CCCC2 | 7% | -1% | . | 1% | 3% | -13%
COc1ccccc1N1C(=O)NC(=O)/C(=C/c2ccc([N+](=O)[O-])s2)C1=O | 2% | -1% | -13 | 5% | ? | 32µM*
COc1ccc(N2C(=O)/C(=C/C=C/c3ccccc3[N+](=O)[O-])C(=O)NC2=S)cc1 | -4% | -8% | 3 | -4% | 45µM* | ?
N#CC(C#N)=Cc1ccc(N2CCOCC2)cc1 | -1% | 6% | -4 | -12% | -6% | 8%
O=C1NCN(c2ccccc2)C12CCN(C(c1cccs1)c1nnnn1Cc1ccccc1)CC2 (stereo not given) | -10% | 10% | . | 14% | -3% | .
Brc1ccc2c(c1)CN(CC1CCCCC1)Cc1cnnn1-2 | 8% | -17% | . | 10% | -1% | .
SMILES | EPAC1 agonist | EPAC2 antag | FBPA coupling cs | EPAC2 ag | EPAC1 antag | USP1 inh
CCCCOC(=O)N(C)SN(C)C(=O)Oc1cccc2c1OC(C)(C)C2 | . | . | 0 | . | . | .
COc1ccc(N2C(=O)/C(=C/c3cccs3)C(=O)NC2=S)cc1 | 8% | 7% | -1 | 0% | -10% | -8%
CC(C)C1C(=O)N2CCCC2[C@]2(O)O[C@@](NC(=O)[C@@H]3C=C4c5cccc6[nH]cc(c56)C[C@H]4N(C)C3)(C(C)C)C(=O)N12 (stereo not given in full) | . | . | -34* | . | . | .
C[C@@H](NC(=O)C[C@@H]1C[C@@H]2c3cc(NS(=O)(=O)c4ccc(F)cc4)ccc3O[C@@H]2[C@@H](CO)O1)c1ccccc1 | -10% | -13% | . | 4% | -7% | ?
Oc1ccc(Cl)cc1Cc1cc(Cl)ccc1O | 4% | 79µM* | 0 | 9% | -13% | -19%
CN1C(=O)/C(=C/c2cccn2-c2ccc3ccccc3c2)C(=O)NC1=S | -16% | 1% | -10 | -4% | 32µM* | -18%
C/C(O)=C(/C#N)C(=O)Nc1cc(Br)ccc1Br | . | . | 16 | . | . | .
NCCc1cc(O)c(O)cc1O | -2% | 19% | -57* | -9% | ? | ?
CC(C)OC(=O)c1c(N)n(CC2CCCO2)c2nc3ccccc3nc12 (stereo not given) | -1% | -4% | -10 | 2% | -6% | -10%
ClCC1C(CCl)C2(Cl)C(Cl)=C(Cl)C1(Cl)C2(Cl)Cl (stereo not given) | . | . | 2 | . | . | .
